# Source: PubChem BioAssay (National Center for Advancing Translational Sciences (NCATS))
# A selection: hits, their analogues and other compounds. The true share with any hit is near 4%.
# D1 agonist: activates the human D1 dopamine receptor; P21728; AID 504660; activation, % at 2 µM; HEK293 T-REx D1 cells, calcium flux, agonist mode; 360,000 tested, 1% active; in the data active means activation above about 30%
# Target sequence (P21728 whole entry, looked up): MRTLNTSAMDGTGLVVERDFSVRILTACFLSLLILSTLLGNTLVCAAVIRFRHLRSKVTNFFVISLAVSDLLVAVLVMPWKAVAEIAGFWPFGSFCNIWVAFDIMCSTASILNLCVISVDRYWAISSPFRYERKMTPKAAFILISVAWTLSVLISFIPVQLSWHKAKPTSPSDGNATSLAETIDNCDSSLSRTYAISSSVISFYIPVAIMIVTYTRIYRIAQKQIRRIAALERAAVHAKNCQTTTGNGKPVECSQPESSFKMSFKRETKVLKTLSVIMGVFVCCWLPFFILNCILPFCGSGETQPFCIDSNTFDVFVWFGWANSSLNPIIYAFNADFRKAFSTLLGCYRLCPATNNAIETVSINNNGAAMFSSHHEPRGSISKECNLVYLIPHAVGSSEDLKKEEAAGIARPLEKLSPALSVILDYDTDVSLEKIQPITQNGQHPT
#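 Inducible HEK293 T-REx D1 cells, force-coupled to calcium signalling, were plated at 4000 cells/well with tetracycline and held overnight at 30 C. After no-wash calcium dye loading, compound-evoked calcium rise over 180 s flagged agonists.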
# TRHR enhancer-1: allosterically enhances the human TRH receptor. P34981. TRHR cells, fluo-8 calcium fluorescence, EC20 TRH enhancement. enhancement, % at 2 µM. 360,000 tested, 0.66% active; in the data active means enhancement above about 30%
#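 TRHR-expressing cells loaded with fluo-8 calcium dye were read kinetically (ex 480/em 530) during compound addition, then stimulated with an EC20 of TRH (10 nM final). Enhancement of the Gq-mediated intracellular calcium response was scored.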
# TRHR agonist-1: agonists of human TRH receptor; 360,000 tested, 0.18% active; activation, % at 2 µM; TRHR cells, calcium flux fluo-8, FDSS agonist mode; P34981; in the data active means activation above about 30%
#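 TRHR-expressing cells, plated overnight in medium with 10% serum, were loaded with fluo-8 calcium dye at room temperature. After a 10 s baseline, library compound was pin-added and calcium release was recorded kinetically (ex 480/em 530) as agonist response.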
# Glioma ERSR ind: inducers of ER stress response in human glioma cells; U87-MG GRP78 promoter luciferase reporter, 16 h; Potency, µM, usual class: activators; 420,000 tested, 0.02% active; further: series mostly up to about 76 µM; nearly all actives have a fitted effect of over 35% in size
#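 Stably transfected U87-MG human glioma cells carrying a GRP78-based luminescent sensor were seeded at 1000 cells/well, pin-dosed with compounds and incubated 16 h. Luciferase reagent was then added, and end-point luminescence was read after 10 min at room temperature.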
# D1 potentiator: human D1 dopamine receptor positive modulation | P21728 | potentiation, % at 10 µM | HEK293 TREx D1 cells, calcium flux, dopamine EC20 potentiation | 360,000 tested, 0.036% active; in the data active means potentiation above about 30%
# D1 antag: human D1 dopamine receptor antagonism; P21728; HEK293 TREx D1 cells, calcium flux, dopamine EC80; active compounds read low; activity change, negative = inhibition, % at 10 µM; 360,000 tested, 3.2% active; in the data active means activity change below about -30%
#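 Antagonism measured as reduced calcium response to an EC80 dopamine addition following 180 s compound pre-read; cells were inducible HEK293 Trex D1 plated overnight at 30 C, read kinetically at 1 cycle/sec.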
# TRHR enhancer-2: human TRH receptor allosteric enhancement confirmation; activity change, negative = inhibition, % at 46.1 µM; AID 493076; TRH receptor cell assay, enhancer confirmation qHTS; shares compounds with TRHR enhancer-1; 970 tested, under 10 active;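 further: compound effect scored on response to added TRH at EC20 of 10 nM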
# TRHR agonist-2: confirmation of human TRH receptor agonists | shares compounds with TRHR enhancer-1 | Potency, µM (top dose mostly 46.1 µM), hits mostly activators | 970 tested, 8% active | TRHR-expressing cells, agonist activation read-out; further: nearly all actives have a fitted effect of over 75% in size
# Hits are given with their value; - = inactive; ? = inconclusive; . = no result given; ! = not confirmed by another sample. Unless noted, the call rests on the fitted dose curve; in most records, active means well fitted curve in the direction sought with a large enough effect; inconclusive means small, poorly fitted or top-dose-only effect, or another doubt; inactive means no such curve, though single readings can be large; an effect the other way counts as inactive or inconclusive.
SMILES,D1 agonist,TRHR enhancer-1,TRHR agonist-1,Glioma ERSR ind,D1 potentiator,D1 antag,TRHR enhancer-2,TRHR agonist-2
CCn1c2ccccc2c2cc(CNCCCN3CCOCC3)ccc21,-,43,-,-,-,-,-,-
COc1ccc(N2C(=O)CC(Sc3nc(C)cc(C)c3C#N)C2=O)cc1 (configuration not stated),-,41,-,?,-,-,-,-
CCc1ccc(/C=C2/SC(=S)N(CCCC(=O)Nc3ccccc3C(=O)O)C2=O)cc1,-,-,-,-,-,-32,.,.
Nc1[nH]nc2nc3ccccc3cc12,-,69,-,-,-,-,-,-
Cc1cc(C)c(C#N)c(SCc2ccccc2[N+](=O)[O-])n1,-,-,-,-,-,-,.,.
O=C(NC1CCCCCC1)C1CCC(CNS(=O)(=O)c2cccc3cccnc23)CC1 (configuration not stated),.,.,.,-,.,.,.,.
O=C(CCc1nc2ccccc2c(=O)[nH]1)Nc1ccc(N2CCCCC2)cc1,-,-,-,-,-,-,.,.
O=c1[nH]c(-c2ccc(O)cc2)nc2scc(-c3cccs3)c12,-,47,-,-,-,-,-,-
COc1ccccc1N1CCN(C2CCCCC2NS(=O)(=O)c2ccc(Cl)cc2)CC1 (configuration not stated),-,-,46,-,-,-,.,.
COc1ccc(C(CNC(=O)c2ccc(Cl)c(NC(=O)c3cccs3)c2)N2CCCC2)cc1 (configuration not stated),-,60,-,-,-,-,-,-
COCCN(C(=O)COC(=O)c1sccc1C)c1c(N)n(Cc2ccccc2)c(=O)[nH]c1=O,-,-,-,-,-,-,.,.
Cc1cc(C(=O)COC(=O)c2cc(O)c3ccccc3c2O)c(C)n1CC1CCCO1 (configuration not stated),-,47,-,?,-,-,-,-
O=C(Nc1ccnn1C1CCN(Cc2ccccc2OCCO)CC1)c1cccc(F)c1,-,-,-,-,-,-,.,.
OCCN1CCN(CC(O)COc2ccc(C34CC5CC(CC(C5)C3)C4)cc2)CC1 (configuration not stated),63,-,-,-,-,-42,.,.
COc1ccc(CCNC(=O)c2oc3ccc(OC)cc3c2C)cc1,-,-,-,-,-,-,.,.
COc1ccc(N(C(C)C(=O)N(C)Cc2ccccc2)S(C)(=O)=O)cc1 (configuration not stated),-,50.4,-,-,-,-,-,-
COc1cc(/C=C2\SC(=S)N(C(Cc3ccccc3)C(=O)O)C2=O)ccc1O (configuration not stated),47,-,34,-,-,-,-,?
CS(=O)(=O)c1cccc(-c2csc(N3CCC(C(N)=O)CC3)n2)c1,-,48!,-,-,-,-,-,-
CCCN(C(=O)C1CCCN(c2ncnc3c2nc2n3CCCCC2)C1)c1ccc(F)cc1 (configuration not stated),-,-,-,-,-,-,.,.
CCOC(=O)c1c(NC(=O)C(=O)N/N=C/c2ccccc2OC)sc2c1CCCCC2,-,-,-,-,-,-,.,.
c1ccc(CNCCCNCCCCNCCCNCc2ccccc2)cc1,.,.,.,-,.,.,.,.
CC(C)(C)NC(=O)CSc1nc2cccnc2n1C1CCCCC1,-,51.0,-,-,-,-,-,-
CCOc1ccc(N(Cc2nnc3n2CCCCC3)C(=O)Nc2cccc(C)c2)cc1,-,57.8,-,-,-,-,-,-
O=C(CCN1CCOCC1)Nc1ccccc1,-,-,-,-,-,-,.,.
Cc1c(O)ccc2cc(S(=O)(=O)c3ccccc3)c(=O)oc12,31.6,-,37.4,-,-,-,-,23.1µM
O=C(COc1coc(CN2CCN(c3ccc(F)cc3)CC2)cc1=O)NC1CCCC1,-,-,-,-,-,-,.,.
O=C(NCCCN1CCOCC1)c1cccc(S(=O)(=O)N2CCN(c3ccccc3)CC2)c1,-,-,-,-,-,-,.,.
CCCC(=O)NC1C2CC3CC(C2)CC1C3 (configuration not stated),-,50.7,-,-,-,-,-,-
